For 40 molecules, THP-1 cell loss results are on record in the supplement of paper PMC7530171.

Each structure is given as a SMILES string. Where a name gives a salt, the structure may show the parent alone. ± gives the standard deviation.

In this assay the test system is THP-1. Nature of the assay: THP-1 cell loss relative to DMSO control; higher = more host cell loss (toxicity); extreme values may be limits of the assay. The settings on record: 10 µM; 4 days; infection: M. tuberculosis H37Rv. The protocol: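 OICR kinase inhibitor library screened in duplicate at 10 uM against M. tuberculosis-infected THP-1 macrophages, 4 days at 37 C. THP-1 cell loss (cytotoxicity or loss of adherence) was quantified from Hoechst-stained nuclei counts by high-content imaging and normalised to the 1% DMSO control; 100 = complete loss of host cells.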
The molecule `CS(=O)(=O)CCNCc1nc(-c2ccc3ncnc(Nc4ccc(OCc5cccc(F)c5)c(Cl)c4)c3c2)cs1` came in with a THP-1 cell loss of 37.5 ± 15%.

`C/C(=N\N=C(N)N)c1ccc(NC(=O)Nc2ccc(/C(C)=N/N=C(N)N)cc2)cc1` had a THP-1 cell loss of 3.54 ± 5%. For `O=c1c(-c2ccc(O)cc2)coc2cc(O)cc(O)c12` [Genistein], the THP-1 cell loss was found to be 4.45 ± 2.2%. `O=C(O)c1ccc2c(c1)nc(Nc1cccc(Cl)c1)c1ccncc12` showed a THP-1 cell loss of 66.8 ± 1.6%.

As for `CN1CCC(COc2cnc(-c3cccc(Cn4nc(-c5cccc(C#N)c5)ccc4=O)c3)nc2)CC1`, the THP-1 cell loss amounted to 90.4 ± 14%.

Regarding `Nc1ncnc(Nc2ccc(OCc3ccccc3)c(Cl)c2)c1/C=N/OCCN1CCOCC1`, the THP-1 cell loss was determined as 38.7 ± 4.5%. `CCN(CC)CCNC(=O)c1c(C)[nH]c(/C=C2\C(=O)Nc3ccc(F)cc32)c1C` [Sunitinib Malate] registered a THP-1 cell loss of 53.7 ± 18%. The value for `COc1cc2ncnc(-n3nc(-c4ccccn4)nc3N)c2cc1OC` was 67 ± 15%; that for `Cc1cnc(Nc2ccc(OCCN3CCCC3)cc2)nc1Nc1cccc(S(=O)(=O)NC(C)(C)C)c1` was 100%. The figure for `COc1ccc(-c2ccc3ncc4c(c3c2)n(-c2ccc(N3CCNCC3)c(C(F)(F)F)c2)c(=O)n4C)cn1` is 100%; for `COc1nccc(-c2c(-c3ccc(F)cc3)ncn2C2CCC(O)CC2)n1` (stereo not given) it is 1.08 ± 1.5%; for `O=C(NC[C@H](O)CO)c1ccncc1Nc1ccc(I)cc1F` it is 100%. The molecule `N#C/C(=C(/N)Sc1ccc(N)cc1)c1ccccc1C(F)(F)F` had a THP-1 cell loss of 78.2 ± 4.7%. The figure for `COc1cc2c(N3CCN(C(=O)Nc4ccc(OC(C)C)cc4)CC3)ncnc2cc1OCCCN1CCCCC1` is 4.46 ± 6.3%; for `CSc1cccc(Nc2ncc3cc(-c4c(Cl)cccc4Cl)c(=O)n(C)c3n2)c1` it is 100%.

With `COc1cc(Nc2ncc3c(n2)-c2ccc(Cl)cc2C(c2c(F)cccc2OC)=NC3)ccc1C(=O)O`, the THP-1 cell loss was determined as 8.63 ± 10%.

Molecule `CN1CCN(CCOc2cc(OC3CCOCC3)c3c(Nc4c(Cl)ccc5c4OCO5)ncnc3c2)CC1` came in with a THP-1 cell loss of 20.5 ± 7%. The figure for `CC(C)CCN1c2nc(Nc3cc(F)c(O)c(F)c3)ncc2N(C)C(=O)C1C` (stereo not given) is 56.5 ± 6.2%; for `NC(=O)c1ccc(-c2nc(-c3ccc4c(c3)OCCO4)c(-c3ccccn3)[nH]2)cc1` it is 43.2 ± 50%; for `COc1cc2ncnc(Nc3ccc(O)c(Br)c3)c2cc1OC` it is 15.2 ± 1.4%. The value for `O=C1Cc2c([nH]c3ccc(Br)cc23)-c2ccccc2N1` [Kenpaullone] was 100%; that for `COc1cc(OC)c(C=C2C(=O)Nc3ccccc32)c(OC)c1` was 45.3 ± 6.7%. The figure for `COc1cc(Nc2ncc(F)c(Nc3ccc4c(n3)N(COP(=O)(O)O)C(=O)C(C)(C)O4)n2)cc(OC)c1OC` is 59.6 ± 57%; for `O=C1NC(=O)/C(=C/c2ccc3c(c2)OC(F)(F)O3)S1` it is 7.44 ± 3.3%.

`COc1cc(OC2CCN(C)CC2)ccc1Nc1ncc2c(n1)n(C1CCCC1)c(=O)n2C`: the THP-1 cell loss turned out to be 87.6 ± 18%. The molecule `COc1cc(C[C@H]2C(=O)OC[C@@H]2Cc2ccc(OC)c(OC)c2)ccc1O` [Arctigenin] returned a THP-1 cell loss of 35 ± 18%. The value for `CNC(=O)c1ccccc1Sc1ccc2c(/C=C/c3ccccn3)n[nH]c2c1` [Axitinib] was 14.9 ± 11%; that for `N#CC(=C(/N)Sc1ccccc1N)/C(C#N)=C(/N)Sc1ccccc1N` was 39.2 ± 23%; that for `CS(=O)(=O)CCNCc1ccc(-c2ccc3ncnc(Nc4ccc(OCc5cccc(F)c5)c(Cl)c4)c3c2)o1` [Lapatinib ditosylate] was 100%. For the molecule `O=c1[nH]ccc2c(S(=O)(=O)N3CCCNCC3)cccc12` [HA 1100 hydrochloride], the THP-1 cell loss worked out at 0%. `CC#CC(=O)Nc1cc2c(Nc3ccc(F)c(Cl)c3)ncnc2cn1` showed a THP-1 cell loss of 89.9 ± 14%. The value for `O=S(=O)(Nc1ccccn1)c1ccc(N=Cc2c(O)[nH]c3ccc4ncsc4c23)cc1` was 100%; that for `COc1cccc2cc(-c3nc([C@H]4CC[C@H](C(=O)O)CC4)n4ncnc(N)c34)[nH]c12` [OSI-027 hydrochloride] was 51.2 ± 4.5%; that for `CCN(CC)CC1CCN(c2ncc3ncnc(Nc4ccc(F)c(Cl)c4)c3n2)CC1` [BIBU 1361 dihydrochloride] was 100%. The value for `CCc1cncnc1N1CCN(Cc2nc3ccc(C(F)(F)F)cc3[nH]2)CC1` was 92.6 ± 10%; that for `CC1(C)CNc2cc(NC(=O)c3cccnc3NCc3ccncc3)ccc21` [Motesanib diphosphate salt] was 4.91 ± 6.9%; that for `COc1cc2/c(=N/c3ccc(Br)cc3F)nc[nH]c2cc1OCC1CCN(C)CC1` [Vandetanib] was 40.7 ± 6.5%. `Cn1cc(C2=C(c3cn(CCCSC(=N)N)c4ccccc34)C(=O)NC2=O)c2ccccc21` [Ro-31-8220 mesylate] returned a THP-1 cell loss of 100%. The figure for `CO[C@H]1C[C@@H]2CC[C@@H](C)[C@@](O)(O2)C(=O)C(=O)N2CCCC[C@H]2C(=O)O[C@H]([C@H](C)C[C@@H]2CC[C@@H](OCCO)[C@H](OC)C2)CC(=O)[C@H](C)/C=C(\C)[C@@H](O)[C@@H](OC)C(=O)[C@H](C)C[C@H](C)/C=C/C=C/C=C/1C` [Everolimus] is 22 ± 0.045%; for `O=C1Nc2ccc(I)cc2/C1=C/c1cc(Br)c(O)c(Br)c1` it is 20.5 ± 16%.
